A short description of experiment [1]: qHTS assay to identify aromatase inhibitors - cell viability counter screen (AID 743084).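 Further: cells stimulated with testosterone during compound exposure; nearly all actives have a fitted effect of over 55% in size.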 Further: potency means the concentration at half of the fitted maximal effect.
Experiment [2] in a line: qHTS assay to identify small molecule that activate the aryl hydrocarbon receptor (AhR) signaling pathway - cell viability counter screen (AID 743086).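 Further: HepG2 liver cells carrying the AhR DRE luciferase reporter; series mostly up to about 70 µM; nearly all actives have a fitted effect of over 45% in size.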 A digest of the protocol: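 HepG2-AhR-luc (HG2L7.5c1) cells, 4000/well, treated 24 h at 37 C with compound; viability measured as CellTiter-Fluor fluorescence after 30 min in the same wells as the luciferase read.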
For orientation: In qHTS, concentration-response curves come from the screen itself.

Experiment [3] has as its target Peroxisome proliferator-activated receptor gamma (Homo sapiens) (UniProt P37231). As to the kind of experiment: qHTS assay to identify small molecule antagonists of the peroxisome proliferator-activated receptor gamma (PPARg) signaling pathway (AID 743191; calls by dose curve; further: nearly all actives have a fitted effect of over 30% in size; further: potency means the concentration at half of the fitted maximal effect). A digest of the protocol: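 GeneBLAzer PPARg UAS-bla HEK293H cells, 5 h post-plating, exposed to compounds 17 h at 37C. LiveBLAzer B/G FRET substrate added for 1 h at room temperature; beta-lactamase reporter read by fluorescence intensity.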

A short description of experiment [4]: qHTS assay for small molecule agonists of the antioxidant response element (ARE) signaling pathway (AID 743202; active means well fitted activation curve with a large enough effect in the signal ratio in the repeat runs, not every such curve was filed as active; the % refers to the signal ratio; further: potency means the concentration at half of the fitted maximal effect). Summed up: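 HepG2 ARE-bla reporter line, 2,000 cells/well; 5 h preincubation 37 C/5% CO2; compound (DMSO) 16 h 37 C; B/G FRET substrate 2 h RT; fluorescence intensity.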
Experiment [5] can be described thus: qHTS assay for small molecule agonists of the antioxidant response element (ARE) signaling pathway - cell viability counter screen (AID 743203; calls by dose curve; further: nearly all actives have a fitted effect of over 55% in size; further: potency means the concentration at half of the fitted maximal effect). Summed up:
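Viability counter screen: CellTiter-Glo luminescence, read after 30 min at room temperature, in ARE-bla HepG2 wells. Compound exposure lasted 16 h at 37C/5% CO2, following a 5 h pre-incubation of the cells after plating.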

Experiment [6] is described as follows: qHTS assay for small molecule activators of the heat shock response signaling pathway (AID 743210; active means well fitted activation curve with a large enough effect in the signal ratio in the repeat runs, with a control signal flat, not every such curve was filed as active; the % refers to the signal ratio;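 further: HeLa cells with beta-lactamase reporter driven by heat shock elements; series mostly up to about 63 µM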). Summed up:
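Beta-lactamase reporter read-out: FRET substrate fluorescence after 2.5 h at RT, following 5 h compound treatment at 37 C of HeLa cells carrying HSE-driven bla reporter; quantitative HTS format.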

Experiment [7] in a line: qHTS assay to identify small molecule agonists of the peroxisome proliferator-activated receptor delta (PPARd) signaling pathway - cell viability counter screen (AID 743211). Further: nearly all actives have a fitted effect of over 55% in size. Summed up:
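Read-out: CellTiter-Glo luminescence, 30 min RT, measured in the same wells as the beta-lactamase reporter. Cells: GeneBLAzer PPAR delta UAS-bla HEK293H, 3000 cells/well, compound exposure 17 h at 37C.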

Experiment [8] deals with Peroxisome proliferator-activated receptor delta (Homo sapiens) (UniProt Q03181). As to the kind of experiment: qHTS assay to identify small molecule agonists of the peroxisome proliferator-activated receptor delta (PPARd) signaling pathway (AID 743212; calls by dose curve). A digest of the protocol:
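Read-out: beta-lactamase FRET fluorescence after 2 h room-temperature incubation with LiveBLAzer B/G substrate. Cells were HEK293H carrying a UAS-bla reporter for PPARd, treated at 37 C with DMSO-dissolved compounds.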

Experiment [9] in a line: qHTS assay to identify small molecule antagonists of the peroxisome proliferator-activated receptor delta (PPARd) signaling pathway - cell viability counter screen (AID 743213). Further: nearly all actives have a fitted effect of over 50% in size. A digest of the protocol:
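PPARd-bla HEK293H cells (3000/well) got compound plus 300 nM L165041 agonist for 17 h at 37 C. Viability in the same wells came from CellTiter-Glo luminescence after 30 min at room temperature.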

In experiment [10] the target is Peroxisome proliferator-activated receptor delta (Homo sapiens) (UniProt Q03181). Briefly: qHTS assay to identify small molecule antagonists of the peroxisome proliferator-activated receptor delta (PPARd) signaling pathway (AID 743215; active means well fitted inhibition curve with a large enough effect in the signal ratio in the repeat runs, not every such curve was filed as active; the % refers to the signal ratio;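 further: cells stimulated with agonist L165041 at 300 nM final during compound exposure; series mostly up to about 62 µM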). A digest of the protocol: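 Agonist L165041 (300 nM final) added with compound to PPARd-bla HEK293H UAS-bla reporter cells; 17 h incubation at 37 C. Read-out: LiveBLAzer FRET substrate, 2 h at room temperature, fluorescence intensity.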

Experiment [11] deals with Bile acid receptor (Homo sapiens) (UniProt Q96RI1). As to the kind of experiment: qHTS assay to identify small molecule antagonists of the farnesoid-X-receptor (FXR) signaling pathway (AID 743217; active means well fitted inhibition curve with a large enough effect in the signal ratio in the repeat runs, not every such curve was filed as active; the % refers to the signal ratio). Summed up: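 Antagonist mode: chenodeoxycholic acid at 50 uM final stimulates a UAS-driven beta-lactamase reporter in HEK 293T FXR-bla cells during 16 h, 37C compound exposure. Read-out is FRET substrate fluorescence after 2 h at room temperature.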

Experiment [12] can be described thus: qHTS assay to identify small molecule agonists of the farnesoid-X-receptor (FXR) signaling pathway - cell viability counter screen (AID 743218). Further: nearly all actives have a fitted effect of over 45% in size. Summed up: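 Viability counter screen in the same wells: CellTiter-Glo luminescence, 30 min room-temperature incubation, measured after the beta-lactamase read. Cells were GeneBLAzer FXR-UAS-bla HEK 293T, compound-treated 16 h at 37C.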

Experiment [13] concerns the target Bile acid receptor (Homo sapiens) (UniProt Q96RI1). Briefly: qHTS assay to identify small molecule agonists of the farnesoid-X-receptor (FXR) signaling pathway (AID 743220; active means well fitted activation curve with a large enough effect in the signal ratio in the repeat runs, not every such curve was filed as active; the % refers to the signal ratio). Summed up:
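FXR-UAS-bla HEK 293T cells carrying a UAS-driven beta-lactamase reporter were plated for 5 h at 37C/5% CO2, then exposed to DMSO-dissolved Tox21 10K compounds for 16 h at 37C. A LiveBLAzer B/G FRET substrate was loaded for 2 h at room temperature before fluorescence reading.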

A short description of experiment [14]: qHTS assay to identify small molecule antagonists of the farnesoid-X-receptor (FXR) signaling pathway - cell viability counter screen (AID 743221; active means well fitted cell-killing curve with a large enough effect in the repeat runs, not every such curve was filed as active; further: nearly all actives have a fitted effect of over 50% in size). A digest of the protocol: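 HEK 293T FXR-bla cells, 5 h pre-incubation; compound + CDCA 50 uM final, 16 h, 37 C; beta-lactamase FRET read first, then CellTiter-Glo luminescence, 30 min RT.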
Experiment [15] has as its target Vitamin D3 receptor (Homo sapiens) (UniProt P11473). As to the kind of experiment: qHTS assay to identify small molecule agonists of the vitamin D receptor (VDR) signaling pathway (AID 743222; calls by dose curve). A digest of the protocol: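 Agonist mode, beta-lactamase reporter: fluorescence from LiveBLAzer B/G FRET substrate (2 h, room temperature) read after 16 h compound treatment at 37 C of VDR-bla cells, which were pre-incubated 4 h after seeding.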

Experiment [16] has the same target. Briefly: qHTS assay to identify small molecule antagonists of the vitamin D receptor (VDR) signaling pathway (AID 743223; active means well fitted inhibition curve with a large enough effect in the signal ratio in the repeat runs, not every such curve was filed as active; the % refers to the signal ratio). A digest of the protocol:
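Beta-lactamase reporter read-out: FRET substrate fluorescence after 2 h at room temperature, following 16 h exposure of VDR-bla cells to test compound plus 3 nM (final) 1alpha,25-dihydroxyvitamin D3 agonist at 37C.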

Experiment [17] deals with Aryl hydrocarbon receptor (Homo sapiens) (UniProt P35869). As to the kind of experiment: qHTS assay to identify small molecule that activate the aryl hydrocarbon receptor (AhR) signaling pathway (AID 743085). Further: nearly all actives have a fitted effect of over 15% in size. Further: potency means the concentration at half of the fitted maximal effect.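 On activation: HG2L7.5c1 human HepG2 liver cells with stably integrated DRE-driven firefly reporter; series mostly up to about 70 µM.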 A digest of the protocol:
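Luminescence read-out: ONE-Glo reagent, 30 min at room temperature, in HG2L7.5c1 HepG2 reporter cells treated 24 h at 37C. Viability was measured beforehand by CellTiter-Fluor fluorescence after 30 min at 37C.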

Experiment [18] can be described thus: qHTS assay for small molecule activators of the heat shock response signaling pathway - cell viability counter screen (AID 743209). Further: nearly all actives have a fitted effect of over 50% in size. Summed up:
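Cytotoxicity counter screen run in the same wells as the heat-shock bla reporter assay: HeLa HSE-bla cells, 5 h compound exposure at 37 C, viability read by CellTiter-Glo luminescence.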

For experiment [19], the target named is Peroxisome proliferator-activated receptor gamma (Homo sapiens) (UniProt P37231). Briefly: qHTS assay to identify small molecule agonists of the peroxisome proliferator-activated receptor gamma (PPARg) signaling pathway (AID 743094; active means well fitted activation curve with a large enough effect in the signal ratio in the repeat runs, not every such curve was filed as active; the % refers to the signal ratio). A digest of the protocol: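 Agonist activity was taken from a beta-lactamase reporter (FRET substrate, 1 h at room temperature) in HEK293H cells carrying a PPARg UAS-bla construct. Compounds in DMSO were incubated 17 h at 37C after a 5 h cell pre-incubation.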

Experiment [20] in a line: qHTS assay to identify small molecule antagonists of the peroxisome proliferator-activated receptor gamma (PPARg) signaling pathway - cell viability counter screen (AID 743194). Further: nearly all actives have a fitted effect of over 55% in size. The conditions noted are these: Potency: co-treated with 50 nM rosiglitazone. A digest of the protocol: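 Cytotoxicity counter screen in PPARg-bla HEK293H cells, same wells as reporter assay. Compounds plus 50 nM rosiglitazone (final) for 17 h at 37 C, then viability read by CellTiter-Glo luminescence.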

Potency and outcome data for 10 compounds are collected here from PubChem BioAssay (Tox21).

Results filed as inconclusive are left out. Calls of active or inactive are those of the source. Unless noted, the call rests on the fitted dose curve; in most records, active means well fitted curve in the direction sought with a large enough effect in the repeat runs; inconclusive means weak or mixed curves; inactive means no such curve, though single readings can be large; an effect the other way counts as inactive or inconclusive.

Peroxisome proliferator-activated receptor gamma (Homo sapiens), sequence (P37231 whole entry, looked up): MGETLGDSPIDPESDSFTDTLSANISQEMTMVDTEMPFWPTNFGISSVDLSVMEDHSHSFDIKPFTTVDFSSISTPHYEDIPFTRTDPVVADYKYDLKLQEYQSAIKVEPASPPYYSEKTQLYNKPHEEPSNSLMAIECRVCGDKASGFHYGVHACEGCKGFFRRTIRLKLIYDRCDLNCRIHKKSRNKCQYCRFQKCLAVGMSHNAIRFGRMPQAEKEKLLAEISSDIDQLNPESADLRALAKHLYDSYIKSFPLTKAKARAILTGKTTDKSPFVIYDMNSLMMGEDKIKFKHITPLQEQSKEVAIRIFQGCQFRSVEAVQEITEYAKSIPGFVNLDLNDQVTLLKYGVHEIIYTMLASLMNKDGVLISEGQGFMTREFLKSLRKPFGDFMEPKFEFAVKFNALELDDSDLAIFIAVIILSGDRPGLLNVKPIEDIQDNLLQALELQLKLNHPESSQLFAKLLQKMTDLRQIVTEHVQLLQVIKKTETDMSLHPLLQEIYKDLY
Aryl hydrocarbon receptor (Homo sapiens), sequence (P35869 whole entry, looked up): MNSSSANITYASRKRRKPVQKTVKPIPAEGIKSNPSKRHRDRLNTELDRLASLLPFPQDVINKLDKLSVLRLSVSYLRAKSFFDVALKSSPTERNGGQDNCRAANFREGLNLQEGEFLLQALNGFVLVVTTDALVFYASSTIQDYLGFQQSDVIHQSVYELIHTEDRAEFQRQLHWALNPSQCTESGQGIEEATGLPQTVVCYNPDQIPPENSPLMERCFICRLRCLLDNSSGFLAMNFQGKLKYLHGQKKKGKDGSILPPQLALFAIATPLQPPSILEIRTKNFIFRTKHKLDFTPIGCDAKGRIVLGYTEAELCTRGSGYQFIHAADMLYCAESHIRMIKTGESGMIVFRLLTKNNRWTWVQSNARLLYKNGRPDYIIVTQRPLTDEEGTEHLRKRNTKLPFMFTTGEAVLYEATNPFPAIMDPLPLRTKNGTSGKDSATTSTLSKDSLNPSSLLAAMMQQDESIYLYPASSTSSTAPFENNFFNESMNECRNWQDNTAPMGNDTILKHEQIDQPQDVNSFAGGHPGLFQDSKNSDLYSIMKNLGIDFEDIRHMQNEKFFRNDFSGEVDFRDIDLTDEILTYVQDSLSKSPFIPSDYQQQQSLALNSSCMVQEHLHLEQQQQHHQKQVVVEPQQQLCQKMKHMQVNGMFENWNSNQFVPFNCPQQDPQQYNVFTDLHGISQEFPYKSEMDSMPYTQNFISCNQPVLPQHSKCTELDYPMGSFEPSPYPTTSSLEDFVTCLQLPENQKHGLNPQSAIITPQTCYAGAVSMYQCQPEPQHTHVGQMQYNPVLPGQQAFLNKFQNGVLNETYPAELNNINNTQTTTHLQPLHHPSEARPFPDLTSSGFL
Peroxisome proliferator-activated receptor delta (Homo sapiens), sequence (Q03181 whole entry, looked up): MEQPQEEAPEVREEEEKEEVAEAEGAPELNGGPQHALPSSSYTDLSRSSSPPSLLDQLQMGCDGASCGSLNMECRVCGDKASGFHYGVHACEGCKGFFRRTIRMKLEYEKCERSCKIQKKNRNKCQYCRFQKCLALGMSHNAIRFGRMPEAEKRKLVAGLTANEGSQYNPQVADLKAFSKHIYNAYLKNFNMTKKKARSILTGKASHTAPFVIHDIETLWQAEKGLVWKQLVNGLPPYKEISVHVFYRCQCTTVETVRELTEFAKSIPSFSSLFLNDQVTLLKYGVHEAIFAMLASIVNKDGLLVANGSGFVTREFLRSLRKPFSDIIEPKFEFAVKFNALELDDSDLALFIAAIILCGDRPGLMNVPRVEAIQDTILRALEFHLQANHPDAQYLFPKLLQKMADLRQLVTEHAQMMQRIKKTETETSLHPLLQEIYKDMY
Vitamin D3 receptor (Homo sapiens), sequence (P11473 whole entry, looked up): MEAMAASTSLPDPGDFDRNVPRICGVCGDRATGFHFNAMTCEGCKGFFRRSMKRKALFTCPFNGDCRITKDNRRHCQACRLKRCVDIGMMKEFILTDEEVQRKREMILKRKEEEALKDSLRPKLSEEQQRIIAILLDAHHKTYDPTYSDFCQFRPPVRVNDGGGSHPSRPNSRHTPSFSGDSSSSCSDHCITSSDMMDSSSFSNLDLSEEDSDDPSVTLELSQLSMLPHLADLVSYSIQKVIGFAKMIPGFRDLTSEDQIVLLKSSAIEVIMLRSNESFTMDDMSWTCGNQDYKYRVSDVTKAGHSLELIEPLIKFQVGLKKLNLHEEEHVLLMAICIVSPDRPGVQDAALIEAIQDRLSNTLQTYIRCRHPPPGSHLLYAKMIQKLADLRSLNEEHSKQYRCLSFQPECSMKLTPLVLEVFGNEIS
Bile acid receptor (Homo sapiens), sequence (Q96RI1 whole entry, looked up): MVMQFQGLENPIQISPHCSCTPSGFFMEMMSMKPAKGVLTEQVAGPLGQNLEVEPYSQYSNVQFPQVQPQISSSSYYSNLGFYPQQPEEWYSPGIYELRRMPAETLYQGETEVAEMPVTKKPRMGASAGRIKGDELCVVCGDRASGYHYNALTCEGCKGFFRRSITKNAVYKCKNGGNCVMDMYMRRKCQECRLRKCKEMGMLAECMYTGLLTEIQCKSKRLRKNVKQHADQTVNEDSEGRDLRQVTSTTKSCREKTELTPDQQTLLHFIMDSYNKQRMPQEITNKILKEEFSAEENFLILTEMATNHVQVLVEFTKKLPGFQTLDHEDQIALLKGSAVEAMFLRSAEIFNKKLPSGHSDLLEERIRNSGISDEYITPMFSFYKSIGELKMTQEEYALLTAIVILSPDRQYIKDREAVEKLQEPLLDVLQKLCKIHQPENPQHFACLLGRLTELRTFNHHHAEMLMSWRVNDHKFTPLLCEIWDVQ

Take `CCCCCCC#N`: the Potency result in experiment [1], in [2], in experiment [3], in experiment [4], in experiment [5] and in experiment [7] was “inactive” each time. Besides, the Potency entry in experiment [9], in experiment [10], in experiment [11], in experiment [12] and in [14] was “inactive” in each case. Further, the call in experiment [6], in [8], in experiment [13], in [15] and in experiment [16] was inactive.

Turning to `O=[Se]=O`, the Potency entry in experiment [1], in experiment [17], in experiment [3], in experiment [5], in experiment [18] and in experiment [7] was “inactive” each time. Besides, the Potency result in experiment [9], in [11], in experiment [12] and in [14] was “inactive” throughout. Besides, in [4], the Potency is 8.58 µM (active). Further, the compound was classed as inactive in experiment [6], in experiment [13], in [15] and in experiment [16].

For `COP(=S)(Oc1cc(Cl)c(Br)cc1Cl)c1ccccc1` (stereo unspecified), the Potency entry in experiment [1], in experiment [2], in experiment [9] and in [14] was “inactive” throughout. In addition, the Potency was 27.3 µM (active) in experiment [17] and 48.6 µM (active) in experiment [5]. The call in experiment [6], in experiment [8], in [15] and in experiment [16] was inactive.

`O=C(Nc1ccccc1)Nc1cnns1`: the Potency result in experiment [1], in [19], in experiment [3], in experiment [20], in experiment [5] and in experiment [18] was “inactive” throughout. Besides, the Potency result in experiment [7], in experiment [9], in experiment [10] and in experiment [11] was “inactive” throughout. Moreover, the Potency in [17] is 15.3 µM (active). Besides, the result in experiment [6], in experiment [8], in experiment [13] and in experiment [15] was inactive.

Turning to `CNP(=O)(OC)Oc1ccc(C(C)(C)C)cc1Cl` (stereo unspecified), the Potency result in experiment [1], in experiment [2], in experiment [5], in experiment [7], in experiment [9] and in [10] was “inactive” each time. Also, the Potency result in experiment [14] was “inactive”. The Potency in experiment [3] is 43.6 µM (active); in [4] it was 54.5 µM (active). Further, the compound was called inactive in experiment [6], in experiment [8], in experiment [15] and in experiment [16].

As to `OCCCBr`, the Potency entry in [1], in experiment [2], in experiment [19], in experiment [20], in experiment [7] and in [12] was “inactive” in each case. The outcome in experiment [6] was inactive.

Take `CCCCC(O)(Cn1cncn1)c1ccc(Cl)cc1Cl` (stereo unspecified): in [1], the Potency was 68.5 µM (active). Moreover, the Potency entry in experiment [17], in [19] and in [12] was “inactive” in each case. Moreover, the call in [13] was inactive.

`CN(N=O)c1ccc([N+](=O)[O-])cc1`: the Potency result in experiment [1], in experiment [2], in experiment [19], in experiment [3], in experiment [20] and in experiment [4] was “inactive” throughout. Moreover, the Potency result in experiment [18], in [7], in [9] and in experiment [11] was “inactive” in each case. Also, the outcome in experiment [6], in experiment [13], in experiment [15] and in experiment [16] was inactive.

For the compound `Cc1ccc(N)cc1C`, the Potency entry in experiment [1], in [2], in experiment [19], in experiment [20], in experiment [4] and in [5] was “inactive” in each case. The Potency result in [18], in experiment [7], in experiment [12] and in experiment [14] was “inactive” in each case. Further, the compound was called inactive in [6], in experiment [8], in experiment [13], in [15] and in experiment [16].

Turning to `NNC(=O)c1cccnc1`, the Potency result in experiment [1], in [2], in experiment [19], in [3], in experiment [20] and in [4] was “inactive” in each case. The Potency entry in [7], in experiment [9], in experiment [10], in experiment [11] and in experiment [14] was “inactive” throughout. Moreover, the outcome in experiment [6], in experiment [8], in experiment [13], in experiment [15] and in experiment [16] was inactive.
